This is an account of results in ChEMBL document CHEMBL4296182, “CO-ADD screening of NIH NCI Diversity Set V”.

For part of these data: Entries with a potency or affinity are not part of this list.

In assay [1] the test system is Staphylococcus aureus. Nature of the assay: Antibacterial activity against Staphylococcus aureus MRSA ATCC 43300 (CO-ADD:GP_020); MIC in CAMBH media using NBS plates, by Resazurin F(560/590). It counts as functional. The note with it: Concentration 20 uM, ASSAY_TEST Inhibition of Bacterial Growth, detection method Resazurin, Fluorescence (ex560/em590), MEDIA CAMHB, plate type 384well, CORNING #3640, time 18 hr. For orientation: Resazurin is reduced to fluorescent resorufin, in cell work by metabolically active cells.

Assay [2] concerns Acinetobacter baumannii. As to the kind of experiment: Antibacterial activity against Acinetobacter baumannii ATCC 19606 (CO-ADD:GN_034); MIC in CAMBH media using NBS plates, by Resazurin F(560/590). It counts as functional. The following applies: Concentration 20 uM, ASSAY_TEST Inhibition of Bacterial Growth, detection method Resazurin, Fluorescence (ex560/em590), MEDIA CAMHB, plate type 384well, CORNING #3640, time 18 hr.

In assay [3] the test system is Escherichia coli. Nature of the assay: Antibacterial activity against Escherichia coli ATCC 25922 (CO-ADD:GN_001); MIC in CAMBH media using NBS plates, by Resazurin F(560/590). The note with it: Concentration 20 uM, ASSAY_TEST Inhibition of Bacterial Growth, detection method Resazurin, Fluorescence (ex560/em590), MEDIA CAMHB, plate type 384well, CORNING #3640, time 18 hr. It counts as functional.

The subject of assay [4] is Klebsiella pneumoniae. The note with it: Concentration 20 uM; ASSAY_TEST Inhibition of Bacterial Growth; detection method Absorption (OD600); MEDIA CAMHB; plate type 384well; NBS; CORNING #3640; time 18 hr.
Assay [5] has as its system Candida albicans. The following applies: 20 µM.
Assay [6] has as its system Cryptococcus neoformans. The following applies: Concentration 20 uM; ASSAY_TEST Inhibition of Fungal Growth; detection method Resazurin; Absorption (OD600-OD570); plate type 384well; NBS; CORNING #3640.

On to `Cn1ncc2c(Nc3ccc([N+](=O)[O-])cc3)nc(Cl)nc21`, for which the Inhibition (in general, the change of the read-out against control, counted positive when it falls) in assay [1] is -16.06%; in assay [2], 3.27%; in assay [3], -14.4%; in assay [4], -8.72%; in assay [5] it was -1.97%; in assay [6], -3.09%.
On to `CC1=CC(=O)CC(C)(C)C1(O)/C=C/C(C)=C/C(=O)O` (stereo unspecified), for which the Inhibition is -9.32% in assay [1]; -14.23% in assay [2]; 1.66% in assay [3]; 3.67% in assay [4]; 5.51% in assay [5]; -3.67% in assay [6].
For `Cc1nc2ccc(N)nc2nc1C`, the Inhibition in assay [1] was 15.94%; in assay [2] it was -14.31%; in assay [3] it was 16.52%; in assay [4] it was 12.13%; in assay [5] it was -1.28%; in assay [6], -2.36%.
For `Nc1ccccc1SC1CC(=O)N(c2ccccc2Cl)C1=O` (stereo unspecified), the Inhibition is -6.84% in assay [1]; 10.38% in assay [2]; -12.68% in assay [3]; 6.14% in assay [4]; 15% in assay [5]; -0.17% in assay [6].
As for `C=CCC(CC)C(=O)NC(=O)N1CCCc2ccccc21` (stereo unspecified), the Inhibition was -2.1% in assay [1]; 11.89% in assay [2]; -1.31% in assay [3]; 11.1% in assay [4]; 4.92% in assay [5]; -1.85% in assay [6].
Turning to `O=C1c2ccccc2C(=O)N1c1nc[nH]n1`, the Inhibition in assay [1] was 4.45%; in assay [2] it was -18.59%; in assay [3], 12.38%; in assay [4], 0.02%; in assay [5], -0.21%; in assay [6] it was -4.67%.
Take `c1ccc(-c2cn3ccccc3n2)cc1`: the Inhibition in assay [1] is 26.82%; in assay [2] it was -4.96%; in assay [3] it was 13.79%; in assay [4] it was 17.46%; in assay [5], -0.09%; in assay [6] it was -2.58%.
Consider `COC(=O)c1ccc(C(=O)OC)c(O)n1`, for which the Inhibition in assay [1] was 3.27%; in assay [2], 9.07%; in assay [3], 2.76%; in assay [4], 7.35%; in assay [5], 0.7%; in assay [6] it was -5.98%.
For the molecule `O=C(O)c1cnn2c(S)ncnc12`, the Inhibition in assay [1] is 16.65%; in assay [2], -14.23%; in assay [3] it was 9.48%; in assay [4], 8.17%; in assay [5] it was -0.99%; in assay [6] it was -3.32%.
On to `COc1ccc2c(C)cc(C)nc2n1`, for which the Inhibition in assay [1] was 4.34%; in assay [2], -9.69%; in assay [3] it was 1.95%; in assay [4] it was -0.51%; in assay [5], 3.88%; in assay [6] it was -1.59%.
For the molecule `Nc1ccccc1-n1nc2ccc3ccccc3c2n1`, the Inhibition in assay [1] is -2.24%; in assay [2], -24.16%; in assay [3] it was 7.22%; in assay [4], 6.99%; in assay [5], 3.16%; in assay [6] it was -10.55%.
`CCCc1nc2c(=O)n(C)c(=O)n(C)c2[nH]1`: the Inhibition in assay [1] is 14.39%; in assay [2], -13.67%; in assay [3], 8.23%; in assay [4] it was 14.55%; in assay [5], 2.02%; in assay [6] it was -4.69%.
`c1ccn(CCc2ccncc2)c1`: the Inhibition in assay [1] was 10.09%; in assay [2], -4.91%; in assay [3], 7.14%; in assay [4], 10.92%; in assay [5], 2.03%; in assay [6], -5.95%.
Turning to `CC(C)(C)CC(C)(C)n1nnnc1N`, the Inhibition in assay [1] was 12.74%; in assay [2], -17.3%; in assay [3] it was 15.8%; in assay [4], 12.31%; in assay [5], 0.83%; in assay [6], -5.24%.
Turning to `Cc1cc2cc3n(c2nn1)N=C(Cl)CC3`, the Inhibition is 10.12% in assay [1]; 6.88% in assay [2]; -0.69% in assay [3]; 18.79% in assay [4]; 2.37% in assay [5]; -3.5% in assay [6].
Turning to `CCOC(=O)c1nc(O)c2c3c(sc2n1)CCCC3`, the Inhibition in assay [1] was 16.28%; in assay [2], -13.3%; in assay [3], 15.58%; in assay [4], 5.02%; in assay [5], 10%; in assay [6] it was -8.42%.
As for `Clc1nc(Cl)nc(-c2cn(-c3ccccc3)c3ccccc23)n1`, the Inhibition is 19.15% in assay [1]; 12.32% in assay [2]; 3.43% in assay [3]; 3.41% in assay [4]; -0.1% in assay [5]; 5.66% in assay [6].
On to `COc1cc([N+](=O)[O-])ccc1NC(=O)Oc1ccc(NC(C)=O)cc1`, for which the Inhibition is 1.87% in assay [1]; 5.68% in assay [2]; 0.56% in assay [3]; 4.62% in assay [4]; 0.51% in assay [5]; -16.29% in assay [6].
`Oc1ccccc1-c1nnco1` [FENADIAZOLE]: the Inhibition in assay [1] was 4.3%; in assay [2], -3.75%; in assay [3] it was 4.12%; in assay [4], 8.02%; in assay [5], 0.92%; in assay [6], -7.26%.
With `CCN(CC)CCNc1c(C)nc(C#N)c(N)[n+]1[O-]`, the Inhibition in assay [1] is 6.23%; in assay [2], -9.24%; in assay [3], 11.24%; in assay [4], 8.95%; in assay [5], 2.9%; in assay [6] it was -16.29%.
As for `N=C(N)NC(=N)Nc1ccc(O)cc1`, the Inhibition is 11.3% in assay [1]; -14.34% in assay [2]; 13.43% in assay [3]; 0.41% in assay [4]; 0.07% in assay [5]; -11.16% in assay [6].
In the case of `CN(C)c1ncnc2c1ncn2-c1ccccc1`, the Inhibition is -6.98% in assay [1]; -8.04% in assay [2]; 0.85% in assay [3]; 6.41% in assay [4]; 1.36% in assay [5]; -5.49% in assay [6].
With `CSc1nc(O)c(Nc2cccc(Cl)c2)c(O)n1`, the Inhibition in assay [1] is 7.02%; in assay [2], 14.23%; in assay [3] it was -1.67%; in assay [4], 7.49%; in assay [5] it was 0%; in assay [6], 16.48%.
As to `OCc1cc(O)c(CO)nn1`, the Inhibition is -17.8% in assay [1]; -1.67% in assay [2]; -7.33% in assay [3]; 4.1% in assay [4]; -0.36% in assay [5]; 1.1% in assay [6].
For the molecule `Oc1ccc2ccc3[nH]cnc3c2c1`, the Inhibition was 14.46% in assay [1]; -12.2% in assay [2]; 3.66% in assay [3]; 6.42% in assay [4]; -0.74% in assay [5]; -8.68% in assay [6].
Consider `C=CCOc1ccc(S(C)(=O)=O)cc1`, for which the Inhibition in assay [1] was -0.52%; in assay [2], -11.44%; in assay [3], 7.79%; in assay [4], 4.92%; in assay [5], 1.73%; in assay [6] it was -10.45%.
